Screens: PubChem BioAssay, several laboratories
Vc quorum ag: induces V. cholerae light production without autoinducers. V. cholerae BH1578 lux reporter, luminescence, 6 h. activation, % at 18.7 µM. hit rate 0.16% among 350,000. AID 588436; in the data active means activation mostly above about 9.7%, no sharp cut-off
Mtb hypoxia rep: Mtb hypoxia fluorescent reporter inhibition. hit rate 0.1% among 300,000. M. tuberculosis hypoxia-regulated fluorescent reporter, fluorescence. fluorescence inhibition, % (no concentration beside the values); in the data active means fluorescence inhibition mostly above about 23%, no sharp cut-off; inactive means mostly below about 17%
SSB-PriA inh: blocks PriA binding to SSB C-terminal tail | AlphaScreen SSBct-PriA binding, biotinylated peptide | inhibition, % at 33 µM | hit rate 0.6% among 430,000; in the data active means inhibition mostly above about 37%, no sharp cut-off; inactive means mostly below about 20%;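 further: plate controls were negative control peptide for no effect and reference peptide for full effect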
MazEF act: activators of E. coli MazEF toxin-antitoxin RNase. P0AE70. FAM/BHQ RNA-DNA oligo cleavage fluorescence, 5 h. activation, % at 20 µM. hit rate 0.32% among 350,000. AID 504720; in the data active means activation above about 50%
Target sequence (P0AE70 whole entry, looked up): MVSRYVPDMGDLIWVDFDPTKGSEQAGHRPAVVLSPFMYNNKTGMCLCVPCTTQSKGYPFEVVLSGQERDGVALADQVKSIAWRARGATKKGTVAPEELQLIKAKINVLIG
* hit, by the source's call; i = inactive; nt = not tested or not shown; + = active, no number. This is a sample that favours compounds with a hit; in the whole collection about 0.94% have one here.

SMILES | Vc quorum ag | Mtb hypoxia rep | SSB-PriA inh | MazEF act
COc1ccc(N2CCN(C(=O)c3csc(Nc4ccccc4)n3)CC2)cc1 | nt | nt | 38.0 | nt
O=C(NC[C@H](O)Cn1ccccc1=O)c1ccc2nsnc2c1 | nt | nt | -12.0 | nt
O=c1cc(NCc2ccco2)c2ccccc2o1 | 25.8* | 0.7 | -17.9 | 0.2
NC(=O)NNC1=Nc2cccc3cccc1c23 | 0.6 | 10.6 | 4.1 | -4.0
COc1ccc(Cl)cc1NC(=O)Cn1c(C)nc2c(sc3ccccc32)c1=O | nt | nt | -4.0 | nt
COCCNC(=O)Cn1c(=O)c2c(N3CCN(C(=O)c4ccco4)CC3)ccnc2n(C)c1=O | nt | nt | -4.0 | nt
CC(C)(C)OC(=O)N1CCC(c2cc(-c3cccs3)n[nH]2)CC1 | i | -1.5 | -4.0 | 0.0
Cc1ccc(C(=O)ON=C(c2ccccc2)c2ccncc2)cc1 | nt | nt | -11.2 | nt
CCN(CC)C(=O)c1sc(NC(=O)c2ccncc2)c(C(=O)OC)c1C | i | 3.2 | 64.8* | -4.2
Cc1ccc2cc3c(N)c(C(=O)Nc4c(C)[nH]c(=O)[nH]c4=O)sc3nc2c1 | -0.2 | nt | -14.2 | 205.1*
Cc1ccc(C)c2sc(N(CCCn3ccnc3)C(=O)c3ccco3)nc12 | nt | nt | -20.0 | nt
COc1cc(OC)c(-c2c3cc(O)c(=O)cc-3oc3cc(O)c(O)cc23)cc1OC | i | nt | 17.3 | i
O=C(c1ccc(CSCc2ccccc2F)o1)N1CCN(c2ccc(N3CCOCC3)nn2)CC1 | -0.2 | -8.3 | 95.6* | 0.1
Nc1c(C(=O)C2CC2)sc2nc(-c3cccs3)cc(C(F)(F)F)c12 | -0.1 | nt | -8.1 | +
Cc1ccc(C(=O)NNC2=Nc3cccc4cccc2c34)cc1 | -0.4 | -2.0 | 3.3 | 85.8*
NC(=NOC(=O)CC1CCCCC1)c1ccc(Br)cc1 | nt | nt | -65.8 | nt
COc1ccc(C)c2sc(N(CCCn3ccnc3)C(=O)Cc3ccccc3)nc12 | nt | nt | 33.0* | nt
COCCCNC(=O)C(CC(N)=O)NC(=O)OCc1ccccc1 (stereo not drawn) | i | -8.5 | -15.4 | 1.7
CN1/C(=C/C=C(C#N)C#N)C(C)(C)c2ccccc21 | 2.3 | 2.0 | 4.9 | +
O=C(NC(=S)Nc1ccc(O)c(-c2nc3ccccc3s2)c1)c1ccc(C(=O)c2ccccc2)cc1 | nt | nt | 5.0 | nt
CN1C(=CC=[N+](C)c2ccccc2)C(C)(C)c2ccccc21 | nt | nt | -5.1 | nt
N=c1n(CC(=O)c2ccc([N+](=O)[O-])cc2)c2ccccc2n1Cc1ccccc1 | -0.6 | 3.3 | 0.2 | 328.6*
CCSc1ccccc1C(=O)NCCC(O)c1cc(C)oc1C (stereo not drawn) | nt | nt | -5.0 | nt
N#Cc1nc(-c2ccc(Cl)cc2)oc1N1CCCCCC1 | nt | nt | 59.2* | nt
COc1ccc(NC(=O)C(c2cc3c(cc2[N+](=O)[O-])OCO3)N(C)Cc2ccccc2)cc1 (stereo not drawn) | -0.3 | 3.2 | 46.7* | 0.0
SMILES | Vc quorum ag | Mtb hypoxia rep | SSB-PriA inh | MazEF act
O=S(=O)(NCCNc1cc(Nc2ccccn2)ncn1)c1cccc(F)c1 | nt | nt | -17.0 | nt
c1ccc(CCSc2nccn2-c2ccccc2)cc1 | -0.4 | nt | 61.7* | -3.2
CCCCn1c(NS(=O)(=O)c2ccccc2)c(S(=O)(=O)c2ccccc2)c2nc3ccccc3nc21 | nt | nt | 63.6* | nt
CC(=O)NC(O)C(=O)c1cccs1 (stereo not drawn) | nt | nt | 1.0 | nt
CCOC(=O)c1cnc(Cc2ccccc2)[nH]c1=O | i | -0.1 | -14.2 | 10.7
Oc1ccc(C=NNc2ccccn2)c(O)c1 | 0.8 | nt | 94.7* | 7.7
COc1ccc2[nH]c3c(N4CC(C)OC(C)C4)ncnc3c2c1 (stereo not drawn) | nt | -3.6 | -15.5 | 4.9
O=C(C1CCCO1)N1CCN(c2ccc(-c3ccc(F)cc3)nn2)CC1 (stereo not drawn) | nt | nt | 5.0 | nt
N#CC1=C(N)C(C#N)(C#N)[C@H](c2cccnc2)[C@H]2CN(C(=O)OCc3ccccc3)CC=C12 | i | -3.0 | 8.9 | 19.8
C=CCNc1nc(Cl)nc(Nc2cc(Cl)ccc2OC)n1 | 9.8 | 2.8 | -2.8 | 57.8*
CCS(=O)(=O)c1ccc(-c2ccc(NC(=O)c3ccccc3Br)cc2)nn1 | nt | nt | -5.0 | nt
O=C(NCc1ccco1)C(C(=O)c1ccc(F)cc1)n1ccccc1=O (stereo not drawn) | 0.4 | 19.6 | -17.1 | 8.1
COc1ccc(-c2nc(-c3ccncc3)no2)cc1 | -0.8 | 6.2 | -11.3 | 90.9*
Oc1ccc(COC2CCCCC2)c2cccnc12 | nt | nt | 108.0* | nt
O=C1CCCN1c1cccc(NS(=O)(=O)c2cccs2)c1 | nt | nt | -13.0 | nt
CC(Cc1ccccc1)[N+]([O-])=Cc1ccc(C(F)(F)F)cc1 (stereo not drawn) | nt | 24.9 | nt | nt
O=c1oc2ccccc2cc1-c1nc(-c2cccs2)cs1 | -0.4 | -4.0 | -49.0 | 141.4*
Cc1nc2c(ccc3nc(NC(=O)c4ccc5c(c4)OCCO5)sc32)s1 | -1.5 | 4.0 | -1.4 | 73.0*
CCc1cccc2sc(N(CCN3CCOCC3)C(=O)c3cc(C)n(CC)n3)nc12 | nt | nt | -10.0 | nt
CCn1nccc1C(=O)Nc1ccc(N=Nc2ccccc2)cc1 | nt | nt | 46.0* | nt
COc1ccccc1NC(=O)NCC(C)(OC)c1ccccc1F (stereo not drawn) | nt | nt | -6.0 | nt
CCOC(=O)CSC1=NC(=O)/C(=C\c2ccc(OC(C)=O)cc2)S1 | -0.5 | 4.1 | -2.2 | 64.9*
C=CCOc1cccc(C2C(C(=O)c3ccc(C)o3)=C(O)C(=O)N2c2nccs2)c1 (stereo not drawn) | i | nt | 9.8 | +
CN(C)c1cccc(C(=O)N2CCCC[C@H](c3ccc(F)cc3)C2)c1 | nt | nt | 57.0* | nt
COc1cccc(N=Nc2ccc3ccccc3c2O)c1 | 0.8 | 5.5 | 59.3 | 76.4*
SMILES | Vc quorum ag | Mtb hypoxia rep | SSB-PriA inh | MazEF act
CC(C)COCc1ccc(O)c2ncccc12 | -0.7 | 13.2 | 84.3* | -7.2
CN(C)c1ccnc(CNC(=O)c2ccc(F)cc2Cl)n1 | nt | nt | 5.0 | nt
[O-][n+]1c2ccccc2[n+]([O-])c2cc(O)ccc21 | 0.7 | 41.8* | 26.1 | 16.7
c1ccc(-c2nc(N3CCCCCC3)c3ccccc3n2)nc1 | i | nt | 86.7* | 10.4
CCOC(=O)c1c(NC(=S)Nc2ccccc2)sc2c1CCN(CC)C2 | -0.6 | -0.9 | -7.6 | 51.2*
Oc1ccc(COCc2ccccc2)c2cccnc12 | -2.2 | nt | 83.8* | 3.5
COc1ccc(-c2nnc(SCC(=O)Nc3ccc(OC(F)F)cc3)n2N)cc1 | nt | nt | 4.0 | nt
Cc1ccccc1NC(=S)NN=C1CC(C)(C)Oc2ccc(O)cc21 | nt | 1.4 | 47.3* | nt
COC(=O)C1CCN(c2c([N+](=O)[O-])cc(C(F)(F)F)cc2[N+](=O)[O-])CC1 | i | nt | 58.7* | 6.4
COC(=O)CC/C(C)=N\Nc1ccc([N+](=O)[O-])cc1[N+](=O)[O-] | -0.3 | nt | nt | 1.4
CC(C)(C)OC(=O)NCCCCCO | i | 8.0 | -7.7 | 3.3
O=S(=O)(c1ccccc1)c1nc(-c2ccccc2)oc1N1CCCC1 | -2.8 | -6.0 | -4.2 | -14.1
COc1ccc(NC(=O)C(C)N=C2NS(=O)(=O)c3ccccc32)cc1S(N)(=O)=O (stereo not drawn) | i | 26.1* | 12.4 | -4.2
